This is an account of results in the supplement of paper PMC12067926.

A number with no mark means an inactive call.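 Rule for the calls: active = growth AUC significantly below the DMSO wells by Dunnett test; inactive = the rest.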

Compound in the experiment: CN(C)C(=O)Nc1ccc(Cl)c(Cl)c1
Put plainly: relative growth (AUC of 72 h growth curve relative to DMSO control, dAUC) (ratio); higher = more growth (less inhibition), active = hit call of the paper. As to conditions: 20 µM. On the procedure: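 Environmental bacterial isolates (Iceland stream sediment and Silwood Park soil) and whole stream-sediment communities were grown in LB from a 1:100 dilution with each pesticide at 20 µM (1% DMSO). A600 was read hourly for 72 h and the area under a spline-fitted growth curve (AUC) was computed. dAUC is the mean AUC of 3 biological replicates divided by the mean AUC of the DMSO controls. Significance was tested by Dunnett's test against the DMSO control.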
As for “Paenibacillus 1 (Paenibacillus castaneae)”, the relative growth is 0.883.

As to Pseudomonas 1 (Pseudomonas baetica), the relative growth is 1.03.

On to Community 4, for which the relative growth was 1.09.

Regarding Aeromonas 1 (Aeromonas sp. AE235), the relative growth was 0.942.

For the target “Flavobacterium 2 (Flavobacterium succinicans)”, the relative growth was 0.961.

Take Community 9: the relative growth is 1.04.

With Rhizobium 1 (Rhizobium herbae), the relative growth was 1.19.

For the target Arthrobacter 2 (Arthrobacter humicola), the relative growth was 0.977.

On to Community 7, for which the relative growth is 1.23.

Regarding “Flavobacterium 1 (Flavobacterium glaciei)”, the relative growth was 0.999.

Take Community 10: the relative growth is 1.05.

With Arthrobacter 1 (Arthrobacter humicola), the relative growth is 0.944.

With Community 6, the relative growth was 1.03.

In the case of Bacillus 1 (Bacillus foraminis), the relative growth is 0.958.

In the case of Argrobacterium 1 (Agrobacterium sp.), the relative growth was 0.867.

Consider Aeromonas 2 (Aeromonas sobria), for which the relative growth is 0.943.

In the case of Serratia 1 (Serratia sp. 2015-2462-01), the relative growth is 0.942.

With “Carnobacterium 1 (Carnobacterium gallinarum)”, the relative growth is 0.949.

Neobacillus 1 (Neobacillus soli): the relative growth is 0.899.

For the target Oryzobacter 1 (Oryzobacter terrae), the relative growth is 1.13.

Consider Pseudomonas 5 (Pseudomonas baetica), for which the relative growth is 1.02.

For the target Arthrobacter 3 (Arthrobacter sp.), the relative growth was 0.947.

In the case of “Microbacterium 1 (Microbacterium arborescens)”, the relative growth was 1.03.

As for Pseudomonas 6 (Pseudomonas sp.), the relative growth is 1.07.

For the target Community 8, the relative growth was 1.11.

For “Pseudomonas 2 (Pseudomonas vancouverensis)”, the relative growth is 0.988.

For the target Pseudomonas 3 (Pseudomonas mandelii), the relative growth was 1.02.

Pseudomonas 4 (Pseudomonas peli): the relative growth is 0.939.

For Aeromonas 3 (Aeromonas popoffii), the relative growth was 0.977.

As to Sphingomonas 2 (Sphingomonas sp.), the relative growth is 1.04.

For the target “Prolinoborus 1 (Prolinoborus fasciculus)”, the relative growth was 0.957.

Consider Hymenobacter 1 (Hymenobacter glaciei), for which the relative growth is 1.02.
